Measurements taken from PubChem BioAssay (NCATS).
Inconclusive results are not listed. A call without a number means that no potency is given here. Active and inactive are the calls of the source. Calls come from the whole dose curve; as a rule, active = well fitted inhibition curve with a large enough effect; inconclusive = small, poorly fitted or top-dose-only effect; inactive = flat fitted curve, though single readings scatter.

The compounds below were run on CRL-7250 (assay: qHTS assay to identify novel small-molecules to repurpose for Merkel cell carcinoma treatment (AID 1296009; note: nearly all actives have a fitted effect of over 60% in size)). Settings: MCC and control cell lines, CellTiter-Glo viability, 72 h; series mostly up to 92 µM.
Outline: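 Dose-response viability screen; 72 hr exposure at 37 degree celsius; CellTiter-Glo added, 10 min room temperature, luminescence read; RLUs scaled between no-cell and DMSO wells.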

**Q.** How did the Potency turn out when CC(c1ncncc1F)C(O)(Cn1cncn1)c1ccc(F)cc1F (centres undefined) was run?
**A.** inactive

**Q.** For C=C[C@H]1[C@H](O[C@@H]2O[C@H](CO[C@@H]3OC[C@](O)(CO)[C@H]3O)[C@@H](O)[C@H](O)[C@H]2O)OC=C2C(=O)OCC[C@H]21, which Potency is on record?
**A.** inactive

**Q.** CC1CC2OCC3(O)CCC(O)C(C14CC(c1ccoc1)OC4=O)C23CO (centres undefined) was tested. Which Potency did it give?
**A.** inactive

**Q.** Which Potency does the source give for CCCC(=O)Nc1cccc(NC(=O)c2ccccc2Br)c1 here?
**A.** inactive

**Q.** How did the outcome turn out when CC(=O)O[C@@H]1[C@H](O[C@@H]2O[C@@H](CO)[C@H](O)[C@H]2O)[C@@H](O[C@@H]2O[C@@H](C)[C@H](O[C@@H]3OC[C@@H](O)[C@H](O)[C@H]3O)[C@@H](O)[C@H]2O)[C@H](OC(=O)[C@]23CCC(C)(C)C[C@H]2C2=CCC4[C@@]5(C)CC[C@H](O[C@@H]6O[C@H](C(=O)O)[C@@H](O)[C@H](O)[C@H]6O[C@@H]6O[C@H](CO)[C@H](O)[C@H](O)[C@H]6O)[C@@](C)(C=O)C5CC[C@@]4(C)[C@]2(C)CC3)O[C@@H]1C (some centres undefined) was run?
**A.** inactive [at 9.27 µM]

**Q.** With Cc1oc(S(=O)(=O)N2CCCCC2)cc1NC(=O)Nc1ccccc1 as the compound, how does the Potency read?
**A.** inactive

**Q.** C[C@@H]1O[C@@H](O[C@H]2[C@H](O)[C@@H](O)[C@H](OC[C@H]3O[C@@H](OC(=O)[C@]45CCC(C)(C)C[C@H]4C4=CCC6[C@@]7(C)CC[C@H](O[C@@H]8OC[C@H](O)[C@H](O[C@@H]9O[C@H](CO)[C@@H](O)[C@H](O)[C@H]9O)[C@H]8O)[C@@](C)(CO)C7CC[C@@]6(C)[C@]4(C)CC5)[C@H](O)[C@@H](O)[C@@H]3O)O[C@@H]2CO)[C@H](O)[C@H](O)[C@H]1O (some centres undefined) was tested. Which outcome did it give?
**A.** inactive [at 9.27 µM]

**Q.** For CC[C@@H](Nc1c(Nc2cccc(C(=O)N(C)C)c2O)c(=O)c1=O)c1ccc(C)o1, which Potency is on record?
**A.** inactive

**Q.** With C=C(CO)C(=O)O[C@H]1C[C@@]23O[C@@H]2CC/C(=C/[C@H]2OC(=O)C(=C)[C@H]12)CO[C@H]3O as the compound, how does the Potency read?
**A.** inactive

**Q.** For CC(=O)c1ccc(O[C@@H]2OC[C@@H](O)[C@H](O)[C@H]2O[C@]2(CO)O[C@H](CO)[C@@H](O)[C@@H]2O)c(O)c1, which Potency is on record?
**A.** inactive

**Q.** CC/C=C\C(O)C(O)C1=C(C)C(=O)C2(O1)C(=O)NC(OC)(C(=O)c1ccccc1)C2O (centres undefined) was tested. Which Potency did it give?
**A.** inactive

**Q.** How did the Potency turn out when CC1(C=O)CCCC2(C)C1CCC13CC(CO)C(CCC12)C3 (centres undefined) was run?
**A.** inactive

**Q.** Which Potency does the source give for COc1ccc(C(O[C@@H]2O[C@H](CO)[C@@H](O)[C@H](O)[C@H]2O)C(CO)Oc2ccc(/C=C/CO)cc2OC)cc1O (some centres undefined) here?
**A.** inactive

**Q.** C=C1CC[C@H]2[C@@](C)(CCC(O)[C@@]2(C)CO)[C@@H]1C/C=C(/C(=O)O)C(O)CO (some centres undefined) was tested. Which Potency did it give?
**A.** inactive

**Q.** CC1CC(=O)C2=C(O1)OC1(C)CCC3C(C)(C)C4OC4C(=O)C3(C)C1C2 (centres undefined) was tested. Which Potency did it give?
**A.** inactive

**Q.** O=C(Nc1ccc(-c2ccc(Cl)c(Cl)c2)cc1)C1=C(O)c2ccccc2S(=O)(=O)N1 was tested. Which Potency did it give?
**A.** inactive

**Q.** For C=C1[C@H]2[C@H](O[C@@H]3O[C@H](COC(=O)/C=C/c4cc(OC)c(O)c(OC)c4)[C@@H](O)[C@H](O)[C@H]3O)OC=C(C(=O)O)[C@H]2C[C@@H]1O, which Potency is on record?
**A.** inactive

**Q.** How did the Potency turn out when COC1C=C([C@@H]2CC=C3[C@@]4(C)C(CC[C@]32C)[C@@]2(C)C=CC(=O)C(C)(C)C2C[C@H]4OC(C)=O)C(=O)O1 (some centres undefined) was run?
**A.** inactive

**Q.** For C[C@H](Oc1ccc(S(C)(=O)=O)cc1C(=O)N1CCN(c2ncc(C(F)(F)F)cc2F)CC1)C(F)(F)F, which Potency is on record?
**A.** inactive

**Q.** COc1cccc(C(=O)N2CCN(C(=O)COc3cccc(C)c3)CC2)c1OC was tested. Which Potency did it give?
**A.** inactive

**Q.** Which Potency does the source give for CC12CC(c3ccoc3)OC(=O)C1CCC1(C)C2CCC(O)C1(C)O (centres undefined) here?
**A.** inactive

**Q.** Cc1cc(-c2nncc3c(C(C)(C)C)c(OCc4ncnn4C)nn23)no1 was tested. Which Potency did it give?
**A.** inactive

**Q.** With CC(C)(C)NCC(O)COc1cccc2c1CCCC2=O (centres undefined) as the compound, how does the Potency read?
**A.** inactive

**Q.** Which Potency does the source give for O=C1CC(c2ccc([N+](=O)[O-])cc2)=NN1c1ccccc1 here?
**A.** inactive

**Q.** For CCc1cc(CC[C@]2(C3CCCC3)CC(O)=C(Cc3nc4nc(C)cc(C)n4n3)C(=O)O2)cc(CC)n1, which Potency is on record?
**A.** inactive

**Q.** For FC(F)(F)c1cc(C(F)(F)F)c2ccc3nc(-c4nnco4)cn3c2n1, which Potency is on record?
**A.** inactive

**Q.** With COC(=O)c1cc(OC)c(O[C@@H]2O[C@@H](C)[C@H](O)[C@@H](O)[C@H]2O)c(OC)c1 as the compound, how does the Potency read?
**A.** inactive

**Q.** For COC1=CC(=O)O[C@@H](/C=C/c2ccccc2)[C@@H]1O, which Potency is on record?
**A.** inactive

**Q.** Which Potency does the source give for CC12CCC3C(C)(C)C(O)CCC3(C)C1Cc1c(oc(C(=O)O)cc1=O)O2 (centres undefined) here?
**A.** inactive

**Q.** Which Potency does the source give for NCCCC[C@H](NC(=O)[C@@H]1Cc2ccccc2CN1C(=O)CCC(=O)c1ccccc1)C(=O)NCC(c1ccccc1)c1ccccc1 here?
**A.** inactive

**Q.** How did the Potency turn out when CCOc1ccc(C(Nc2ccccn2)c2ccc3ccc(C)nc3c2O)cc1C (centres undefined) was run?
**A.** inactive

**Q.** With OC[C@H]1O[C@@H](OCc2ccccc2)[C@H](O[C@@H]2OC[C@@H](O)[C@H](O)[C@H]2O)[C@@H](O)[C@@H]1O as the compound, how does the Potency read?
**A.** inactive

**Q.** Which Potency does the source give for CC(C)C1NC(=O)C2CCCN2C1=O (centres undefined) here?
**A.** inactive

**Q.** CCc1nn(CCO)c(CC)c1Oc1cc(C#N)cc(C#N)c1 was tested. Which Potency did it give?
**A.** inactive

**Q.** Cc1occc(=O)c1O[C@@H]1O[C@H](CO[C@@H]2OC[C@](O)(CO)[C@H]2O)[C@@H](O)[C@H](O)[C@H]1O was tested. Which Potency did it give?
**A.** inactive

**Q.** Which Potency does the source give for COc1ccc(CNC(=O)c2cc(-c3cncc(C)c3)ncc2-c2nccs2)nc1OC here?
**A.** inactive

**Q.** How did the Potency turn out when CC1(C)CC[C@]2(C(=O)O)CC[C@]3(C)C(=CCC4[C@@]5(C)C[C@@H](O)[C@H](O)[C@@](C)(CO)C5CC[C@]43C)C2C1 (some centres undefined) was run?
**A.** inactive

**Q.** For COc1cc(/C=C/C(=O)O[C@H]2[C@@H]3C=CO[C@@H](O[C@@H]4O[C@H](CO)[C@@H](O)[C@H](O)[C@H]4O)[C@@H]3[C@@]3(CO)O[C@@H]23)ccc1O, which Potency is on record?
**A.** inactive

**Q.** Which Potency does the source give for CO[C@@H](Cc1ccc(OCCc2nc(-c3ccccc3)oc2C)c2ccsc12)C(=O)O here?
**A.** inactive
